G9a inh: qHTS Assay for Inhibitors of Histone Lysine Methyltransferase G9a; Histone-lysine N-methyltransferase EHMT2 (Homo sapiens), Q96KQ7; G9a H3K9 monomethylation, AlphaScreen, 2 h; Potency, µM (titrated, usually from 102 µM), without a hit: top-dose activity, negative = inhibition, usual class: inhibitors; hit rate 8.8% among 350,000; AID 504332, 2011; further: on the % scale 0 is the no-effect control and ±100 the full control effect; nearly all actives have a fitted effect of over 75% in size
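G9a (20 nM) preincubated 15 min RT with compounds, then 500 nM biotinylated H3K9 peptide and 20 uM SAM added; 2 h RT reaction. Monomethyl-H3K9 product detected by AlphaScreen with anti-H3K9me1 antibody, streptavidin donor and anti-rabbit IgG acceptor beads.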
BAZ2B inh: qHTS Assay for Inhibitors of BAZ2B. Bromodomain adjacent to zinc finger domain protein 2B (Homo sapiens), Q9UIF8. AlphaScreen BAZ2B-H3K14Ac peptide displacement. Potency, µM (doses to about 114 µM), without a hit: at the top dose activity change, negative = inhibition, most hits filed as inhibitors. hit rate 4.4% among 360,000; further: on the % scale 0 is the no-effect control and ±100 the full control effect; nearly all actives have a fitted effect of over 60% in size
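BAZ2B (50 nM) with biotin-H3(5-23)K14Ac peptide (50 nM) in PBS pH 7.4, 0.01% Tween-20, preformed 30 min, then compound 30 min at room temperature; top concentration 110uM. AlphaScreen streptavidin donor/nickel chelate acceptor beads (10 ug/mL final), 20 min dark, signal read.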
HP1b binding inh: HTS for Inhibitors of HP1-beta Chromodomain Interactions with Methylated Histone Tails; Chromobox protein homolog 1 (Homo sapiens), P83916; AlphaScreen HP1-beta / biotin-H3K9me3 peptide binding; Potency, µM (doses to about 114 µM), for inactives: at the top dose activity change, negative = inhibition, usual class: inhibitors; hit rate 0.56% among 390,000; AID 540317, 2011; further: nearly all actives have a fitted effect of over 70% in size
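HP1-beta protein (50 nM final) preincubated 30 min at room temperature with biotinylated H3(1-18)K9me3 peptide (50 nM) in PBS pH 7.4, 0.01% Tween-20, then compound added for 30 min. AlphaScreen streptavidin donor/nickel chelate acceptor beads (10 ug/mL final), 30 min dark, luminescence read.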
JMJD2A Tudor: qHTS Assay for Inhibitors of JMJD2A-Tudor Domain; AlphaScreen JMJD2A-Tudor / H3K4me3 peptide binding; Potency, µM (highest dose often 114 µM), without a hit: at the highest dose activity change, negative = inhibition, usual class: inhibitors; hit rate 4.4% among 390,000; further: on the % scale 0 is the no-effect control and ±100 the full control effect; nearly all actives have a fitted effect of over 50% in size
VDR inh: Inhibitors of the vitamin D receptor (VDR): qHTS; VDR-SRC2-3 peptide fluorescence polarization, 2 h; Potency, µM, for inactives: max response, negative = inhibition, actives largely listed as inhibitors; hit rate 0.93% among 400,000; AID 504847, 2011; further: on the % scale 0 is the no-effect control and ±100 the full control effect
Target sequence (P11473 whole entry, looked up): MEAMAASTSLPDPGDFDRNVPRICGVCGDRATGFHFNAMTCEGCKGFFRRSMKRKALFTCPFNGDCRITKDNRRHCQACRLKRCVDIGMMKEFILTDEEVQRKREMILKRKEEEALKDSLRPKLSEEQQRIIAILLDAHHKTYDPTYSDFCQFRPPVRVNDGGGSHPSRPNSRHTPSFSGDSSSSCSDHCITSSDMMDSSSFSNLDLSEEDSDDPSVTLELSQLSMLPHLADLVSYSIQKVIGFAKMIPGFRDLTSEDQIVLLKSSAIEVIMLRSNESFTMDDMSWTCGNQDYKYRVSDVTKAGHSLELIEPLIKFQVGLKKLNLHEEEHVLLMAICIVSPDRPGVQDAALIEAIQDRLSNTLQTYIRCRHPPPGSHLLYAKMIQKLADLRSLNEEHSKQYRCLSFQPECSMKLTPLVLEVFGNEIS
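Fluorescence polarization assay of small-molecule disruption of VDR binding to coregulator peptide SRC2-3. Compounds and controls pin-transferred, then read after 2 h incubation at ambient room temperature.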
PLK1 PBD inh: qHTS for Inhibitors of PLK1-PDB (polo-like kinase 1 - polo-box domain): Primary Screen; Serine/threonine-protein kinase PLK1 (Homo sapiens), P53350; Plk1 PBD binding of FITC phosphopeptide, fluorescence polarization; Potency, µM, without a hit: max response, negative = inhibition, usual class: inhibitors; hit rate 2.8% among 360,000; AID 720504, 2013; further: series mostly up to about 57 µM; on the % scale 0 is the no-effect control and ±100 the full control effect; nearly all actives have a fitted effect of over 65% in size
* = called active by the depositor; u = inconclusive; x = no result given; [ ] = another dose, or the depositor's remark. Sampled rows, rich in hits. Any-hit rate of the full collection: about 11%. The call rests on the fitted dose curve; in most records, active means well fitted curve in the direction sought with a large enough effect; inconclusive means small, poorly fitted or top-dose-only effect, or another doubt; inactive means no such curve, though single readings can be large; an effect the other way counts as inactive or inconclusive. Potency means the concentration at half of the fitted maximal effect.

SMILES	G9a inh	BAZ2B inh	HP1b binding inh	JMJD2A Tudor	VDR inh	PLK1 PBD inh
CCCc1ccc(S(=O)(=O)N2CCN(C(C)C(=O)NCc3ccccc3)CC2)cc1 (stereo not drawn)	56.2µM*	7.2%	13.5%	-24.1%	-0.3%	-6.6%
O=C(N/C=C\c1ccccc1)NCc1ccc(Cl)cc1Cl	25.1µM*	-0.9%	-12.5%	-12.6%[57.1 µM]	-3.8%	21.2µM*
C/C(=N/Nc1ccc(C(=O)O)cc1)c1ccc2c(c1)Nc1ccccc1S2	x	x	u	u	-9.3%	29.9µM*
COc1ccccc1NCC(O)COc1ccc(C(C)(C)C)cc1 (stereo not drawn)	7.94µM*	22.4µM*	20µM*	2.82µM*	-14.5%	-3.6%
CC(=NCCc1ccccc1)C1=C(O)CSC1=O	20.1%[59 µM]	-3.6%	-13.9%	-23.3%[11.4 µM]	u	11.9µM*
CC1CCN(c2ccc(NC(=S)NC(=O)c3ccco3)cc2)CC1	-39.9%[12.7 µM]	8.91µM*	-6.5%	u	-6.7%	-7.3%
CC(=O)N(NC(=O)c1ccc(C)cc1)C1CC(=O)N(c2ccccc2Cl)C1=O (stereo not drawn)	13.4%[59 µM]	6.1%	33.8%	-9.3%	-11.7%	-11.7%
Cc1ccc([N+](=O)[O-])cc1NC(=O)CNC1CCCCC1	x	16.1%	34.5%	10.1%[57.1 µM]	0.0%	-5.0%
C/C(CCC(C)C)=N\NS(=O)(=O)c1ccc(C)c([N+](=O)[O-])c1	12.6µM*	-24.0%	3.7%	-19.9%	-8.7%	u
Cc1cc(Br)ccc1NC(=O)c1ccc(NS(=O)(=O)c2c(C)noc2C)cc1	u	x	19.1%	-17.3%	-34.4%	x
COc1ccc(-c2nc(CNS(=O)(=O)c3cccc(F)c3)cs2)cc1	3.6%[59 µM]	13.3%	31.1%	-12.8%	1.8%	x
COc1ccc(N(C(=O)c2ccco2)C(C(=O)NC2CCCCC2)c2ccccc2)cc1 (stereo not drawn)	x	x	44.2%	-7.1%	11.0%	-2.7%
COc1ccc2c(c1)-c1nc(/N=C/c3c(O)ccc4ccccc34)sc1CC2	1.58µM*	u	u	39.8µM*	-22.9%	u
CCCOc1ccc(C(=O)N(Cc2ccccc2Cl)C2CCS(=O)(=O)C2)cc1 (stereo not drawn)	5.4%[59 µM]	-9.0%	4.7%	1.4%	0.8%	x
Cc1ccc(-c2cc(C(=O)N(Cc3ccccc3)Cc3ccco3)no2)cc1F	u	50.1µM*	31.5%	-3.3%	9.6%	x
Nn1c(SC/C=C/c2ccccc2)nnc1-c1ccncc1	14.1µM*	-7.1%	20.1%	u	-13.1%	-11.5%
CN(C(=O)Cc1ccccc1OC(=O)c1ccccc1)c1ccccc1I	x	x	23.1%	-8.3%	1.9%	x
COc1cccc(-c2nc(-c3ccc4c(c3)-c3ccccc3S4(=O)=O)c(-c3ccccc3)[nH]2)c1OC	u	11.2%	24.8%	-16.0%	15.7%	u
Cc1cc(C)cc(OC(C)C(=O)Nc2nonc2-c2ccc(Br)cc2)c1 (stereo not drawn)	u	-6.8%	28.0%	-15.2%	22.1%	x
O=c1cc(-c2ccccc2)n(S(=O)(=O)c2ccc3ccccc3c2)o1	x	x	-18.8%	44.7µM*	u	u
CCN(CC(=O)Nc1ccc(NC(C)=O)cc1)C(=O)CCCSc1nc2ccccc2[nH]1	50.1µM*	9.1%	8.8%	-10.5%	u	-0.6%
O=[N+]([O-])c1cccnc1Sc1ccc(Cl)cc1	44.7µM*	31.6µM*	u	56.2µM*	-8.8%	-1.2%
O=C(COc1ccc2ccccc2c1)Nc1ccc(Cc2ccncc2)cc1	-9.8%	u	60.5%	79.4µM*	-4.9%	u
O=C(O)C(=O)Cc1c[nH]c2ccccc12	25.1µM*	u	u	44.7µM*	8.3%	-20.1%
